# Compound activity: PubChem, The Scripps Research Institute Molecular Screening Center
# ssDAF12 agonist: activates DAF-12 receptor from parasite S. stercoralis; HEK293 ssDAF-12/GRIP1 lit1-tk-luc reporter, luminescence; % of 3 µM dafachronic acid response; activation, % at 6.8 µM; hit rate 1% among 370,000;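 active = activation above the mean over all tested compounds plus 3 SD, cut at about 0.9% in these data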;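 also: 0% = DMSO-only wells and 100% = 3 µM delta7-dafachronic acid wells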
# hcDAF12 agonist: H. contortus DAF-12 activation, primary screen | activation, % at 6.8 µM | hit rate 1.4% among 370,000 | HEK293 hcDAF-12 lit1-tk-luc reporter, luminescence; 0% DMSO, 100% Δ7-dafachronic acid;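 active = activation above the mean of all tested compounds plus 3 SD, cut at about 5.5% in these data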;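 also: 100% = response to 3 µM Δ7-dafachronic acid high control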
# DAX1 inh-1: inhibits human nuclear receptor DAX1; P51843; AID 504766; inhibition, % at 6.75 µM; HEK293 Gal4-DAX1 luciferase reporter, luminescence; hit rate 0.99% among 340,000;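 active = inhibition above the mean over all tested compounds plus 3 SD, cut at about 4.2% in these data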;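 also: 0% = DAX1-transfected cells with DMSO and 100% = empty-vector control cells with DMSO; inhibition shows as a rise in luminescence from relieved DAX1 repression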
# Target sequence (P51843 207-470 limits assumed): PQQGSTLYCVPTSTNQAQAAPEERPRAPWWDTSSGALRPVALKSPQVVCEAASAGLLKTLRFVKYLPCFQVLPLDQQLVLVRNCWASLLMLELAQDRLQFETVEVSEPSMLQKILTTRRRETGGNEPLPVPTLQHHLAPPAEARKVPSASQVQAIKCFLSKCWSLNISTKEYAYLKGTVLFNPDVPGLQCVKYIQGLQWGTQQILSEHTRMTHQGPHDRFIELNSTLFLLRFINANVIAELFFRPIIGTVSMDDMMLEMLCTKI
# hgDAF-12 ag: hgDAF-12 agonism, primary luciferase screen. HEK293 GAL4-hgDAF12 UAS-luciferase reporter, agonist luminescence; normalized to butyrate control. activation, % at 6.8 µM. hit rate 1.8% among 370,000. AID 687014;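 active = activation above a cutoff set at the mean of all screened compounds plus 3 SD, cut at about 10% in these data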;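 also: 0% = DMSO wells and 100% = sodium butyrate wells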
# DAX1 inh-2: inhibitors of DAX1 repression of SF-1 activated StAR promoter; HEK293T StAR-luciferase reporter, SF-1/DAX-1 repression relief; inhibition, % at 6.8 µM; hit rate 1.1% among 370,000;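 active = inhibition above the mean over all tested compounds plus 3 SD, cut at about 3.6% in these data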;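 also: 0% = DAX-1 cells with DMSO and 100% = cells lacking DAX-1 with DMSO; higher inhibition means more luminescence from relief of DAX-1 repression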
# * = called active by the depositor; . = not tested or not shown. A selection: hits, their analogues and other compounds. The true share with any hit is near 4.1%.
SMILES,ssDAF12 agonist,hcDAF12 agonist,DAX1 inh-1,hgDAF-12 ag,DAX1 inh-2
O=C(NC1CCCCC1)C1CCCN(S(=O)(=O)c2cnc[nH]2)C1 (stereo not given),-2,0,5.0*,-1,0
O=C(NCC(c1ccccc1)c1ccccc1)[C@H](Cc1ccccc1)NC1(C(=O)NC2CCCCC2)CCC1,-1,1,.,2,.
Cc1c(C(=O)Nc2ccccc2F)sc2nc3n(c(=O)c12)CCC3,0,3,1,11*,1
Cc1cc(C)n(-c2ncnc3sc4c(c23)CC(C)CC4)n1 (stereo not given),-1,-1,-1,2,-1
COc1ccc2ccccc2c1/C=N/n1cnnc1,0,6.5*,0,5,0
CC1(c2ccccc2Cl)NC(=O)N(CC(=O)Nc2cccnc2Cl)C1=O (stereo not given),-1,-1,-1,0,2
Clc1cc(Cl)cc(CNC2CCC23CCC(c2ccccc2)CC3)c1 (stereo not given),0,3,.,0,.
CCCC(=O)Nc1ccc(C(=O)NN=C(C2CC2)C2CC2)cc1,-1,-2,4.5*,1,0
COc1ccccc1-c1ccc(OCCCN2CCC(C(O)(c3ccccc3)c3ccccc3)CC2)cc1,-1,-2,.,0,0
O=C(/C=C/c1cccc([N+](=O)[O-])c1)OCC(=O)N1CCN(C(=O)c2ccco2)CC1,0,0,-2,12*,-1
O=C(NC1CCCCN(Cc2ccc(Cl)cc2)C1=O)c1cccc2nsnc12 (stereo not given),0,0,.,0,-1
c1ccc(Cc2nc3ccccc3s2)cc1,0,5.8*,2,8,-1
O=C(O)CN1C(=O)CSc2ccccc21,-1,0,0,2,0
c1ccc(-c2nc3ccccc3n2C(c2ccccc2)c2nc3ccccc3[nH]2)cc1 (stereo not given),0,5,.,12*,4
Clc1ccc(-c2nnc3n2CCCC3)cc1Cl,-1,-1,0,0,1
COC(=O)[C@@]12CCCCC3=C1N(CCC3)C(=O)[C@H]2CC(=O)N1CCSCC1,1.5*,-1,.,0,-1
O=C(CSc1ccccc1F)Nc1ccc(N2CCOCC2)cc1,-1,1,1,12*,-3
Cc1ccc(S(=O)(=O)N2CCCN(C(=O)c3cc4ccccc4[nH]3)CC2)cc1,0,5.8*,1,4,0
COc1ccccc1C(=O)NCC(=O)OCc1csc(-c2ccccc2)n1,0,5.7*,0,9,1
CC(=O)CC[C@@H]1CC[C@]2(CCCN(C(=O)c3ccco3)C2)O1,0,0,.,0,0
Cc1cccc(NC(=O)Nc2ccncc2)c1,1.1*,-1,0,4,0
O=C(CN(c1ccc2c(c1)OCCO2)S(=O)(=O)c1ccccc1)NCc1ccco1,-1,-2,-1,0,-1
O=C(NCCc1ccccc1)c1cccc(NC(=O)C2CCC2)c1,0,2,0,10,3
C#CCC1c2ccccc2CCN1CC=C (stereo not given),0,1,.,-1,0
CN1CCN(Cc2coc3c(Cl)cc(Cl)cc3c2=O)CC1,1.3*,1,0,-3,0
SMILES,ssDAF12 agonist,hcDAF12 agonist,DAX1 inh-1,hgDAF-12 ag,DAX1 inh-2
On1c(-c2ccccc2)nc2ccc(Cl)cc21,-1,3,1,12*,3
Brc1cccc(Cn2ccc3ccc(-c4ccc5ccn(Cc6cccc(Br)c6)c5c4)cc32)c1,-1,1,.,3,1
CC(=O)Nc1ccc(NC(=O)COc2ccc(Br)cc2C)cc1,-2,-1,2,1,1
CCc1ccc2nc3sc(C(=O)O)cc3cc2c1,-1,6.1*,0,7,3
O=c1c(OC2OC(CO)C(O)C(O)C2OC2OC(CO)C(O)C(O)C2O)c(-c2ccc(O)cc2)oc2cc(O)cc(O)c12 (stereo not given),-1,0,4.6*,-2,0
Cc1[nH]c2ccccc2c1Cc1nnc(SCC(N)=O)o1,-1,5,4.7*,3,1
COC(=O)C[C@H]1CC[C@@H]2[C@H](COc3ccc(NC(=O)c4cccc(F)c4)cc3C(=O)N2C)O1,-1,1,.,-1,0
COCC(=O)Nc1ccccc1-c1ccccc1,-1,-2,1,11*,1
COc1ccc(CNC(=O)CN(c2cccc([N+](=O)[O-])c2)S(C)(=O)=O)cc1,0,1,0,13*,0
COc1cccc2cc3c(nc12)C[C@@H]1CCCC(=O)N2CCC[C@@]12C3,-1,-2,.,0,.
Cc1cc(/C=C(\C#N)C(=O)NC2CC2)c(C)[nH]1,0,0,3,12*,3
CCn1c(SCC(=O)N2CCCCCC2)nc2c([nH]c3ccccc32)c1=O,0,5,0,1,1
CCn1cc(/C=C/C(=O)c2ccc(O)cc2)c(C)n1,0,5,13*,15*,3
COc1cc(C(=O)NC2CCN(C)CC2)ccc1Nc1ncc2c(n1)N(C1CCCCC1)CCC(=O)N2C,0,4,-1,-8,-2
Cc1cc(C)n(-c2ccc(OCC(=O)O)nn2)n1,-1,0,1,2,1
CCOC(=O)c1csc(NC(=O)C2CCCN(S(=O)(=O)c3ccc(C)cc3)C2)n1 (stereo not given),-2,-3,.,-3,-3
N#Cc1c(F)cccc1NCCCn1ccnc1,-1,0,4.6*,-2,0
CCOc1cc2c(cc1/C=C/C(=O)O)OC(C)C2 (stereo not given),-1,-2,4.7*,-4,-1
Cc1occc1-c1nc(-c2ccccn2)no1,1,6.0*,-1,11*,3
CCCc1nc2c3ccccc3ccn2c1Cc1ccc(OC)cc1C,1.0*,3,.,1,0
CCCC[C@H]1C2CC(OC(=O)Nc3ccccc3OC)C(C2)[C@H]2CCCCN21 (stereo not given in full),0,0,.,0,1
C=CCSc1nc2ccccc2c2nc(-c3ccccc3)nn12,0,2,4.7*,3,0
COc1ccc2cc(-c3cccnc3)ncc2c1,0,2,2,11*,3
Cc1c(Cc2ccccc2)c(=O)oc2cc(OC(C)C(=O)NCC3CCC(C(=O)O)CC3)c(Cl)cc12 (stereo not given),-2,-2,4.6*,0,0
CC(=O)Nc1ccc(NC(=O)C2CCCN2C(=O)Nc2ccc(F)c([N+](=O)[O-])c2)cc1 (stereo not given),-2,0,4.9*,3,1
SMILES,ssDAF12 agonist,hcDAF12 agonist,DAX1 inh-1,hgDAF-12 ag,DAX1 inh-2
COC(=O)[C@]12CCCCC=C1N(Cc1ccc(OC)cc1)C(=O)[C@@H]2CC(=O)N1CCC(c2ccccc2)CC1,-1,-3,.,2,-1
COCCCN1CCC2(CCC(c3ccccc3)CC2)C1=O (stereo not given),-1,-1,.,0,1
S=C(Nc1ccc(Cl)cc1Cl)N1CCCCC1,-1,5.8*,1,2,0
Cc1ccccc1-c1cccc(CN2CCN(C)C(CCO)C2)c1 (stereo not given),-1,0,4.6*,1,0
CCCNC(=O)/C=C/c1ccc(C(C)C)cc1,-1,0,5.0*,7,1
COc1cccc(-c2cc(C(C)=O)c3n(c2=O)CCC3)c1OC,-2,-1,.,0,1
